High-throughput results from PubChem BioAssay.
Shown are actives, neighbours in structure and some others; about 3% of the full set was active somewhere.
Vc quorum ag – inducers of Vibrio cholerae quorum light production without autoinducers, primary screen, BH1578 luxS cqsA deficient, single point; activation, % at 18.7 µM; AID 588436, 2011; 0.16% of 350,000 active; V. cholerae BH1578 lux reporter, luminescence, 6 h; in the data active = activation mostly above about 9.7%, no sharp cut-off
GDH-TPI counter – GDH-TPI coupling enzyme inhibitors, primary screen, artefact control for M. tuberculosis FBA inhibitor project, biochemical, absorbance, full deck; GDH-TPI coupled enzyme counterscreen, NADH absorbance; inhibition, % at 4.8 µM; 1.2% of 360,000 active; AID 588335, 2011; in the data active = inhibition above about 30%
FBA Mtb inh – Mtb FBA enzyme inhibitors, primary screen, biochemical, fluorescence, strain H37Rv. Fructose-bisphosphate aldolase (Mycobacterium tuberculosis (strain ATCC 25618 / H37Rv)), …. purified M. tuberculosis FBA, fluorescence read-out. 2.3% of 360,000 active. inhibition, % at 1 µM; in the data active = inhibition above about 27%
Target sequence (P9WQA3 whole entry, looked up): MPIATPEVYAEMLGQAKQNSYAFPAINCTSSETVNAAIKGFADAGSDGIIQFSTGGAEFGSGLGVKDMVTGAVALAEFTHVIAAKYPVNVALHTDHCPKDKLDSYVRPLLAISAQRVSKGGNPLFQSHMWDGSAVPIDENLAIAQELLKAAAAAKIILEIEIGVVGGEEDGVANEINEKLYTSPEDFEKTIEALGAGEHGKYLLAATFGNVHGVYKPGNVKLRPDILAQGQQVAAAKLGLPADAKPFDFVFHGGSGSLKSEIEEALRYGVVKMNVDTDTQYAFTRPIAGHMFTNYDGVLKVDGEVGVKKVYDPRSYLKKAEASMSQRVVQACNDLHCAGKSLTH
BioA inh – M. tuberculosis BioA enzyme inhibitors, primary screen, biochemical, plate reader, single point, HTS; purified M. tuberculosis BioA enzyme; AID 602481, 2012; inhibition, % at 9.99 µM; 0.096% of 360,000 active; 7,8-diaminopelargonic acid synthase BioA (Mycobacterium tuberculosis); in the data active = inhibition above about 40%
A number is an active result; . = inactive; / = no result given; + = active, no number.

SMILES | Vc quorum ag | GDH-TPI counter | FBA Mtb inh | BioA inh
COc1ccccc1-c1cnc2c(c1)C(=O)N([C@@H](C)CO)C[C@@H](C)[C@@H](CN(C)Cc1cccnc1)O2 | / | / | / | .
COc1ccc(C2CC(c3cccc(C(F)(F)F)c3)=NN2c2ccc(S(N)(=O)=O)cc2)cc1 (configuration not stated) | . | . | + | .
Cc1cc(C=O)c(C)n1-c1ccc(N2CCCCC2)c([N+](=O)[O-])c1 | . | . | . | .
CCN1[C@@H]2c3ccc(-c4cccc(OC)c4)c(=O)n3C[C@H]1[C@H](CO)[C@H]2C(=O)N(C)C | / | / | / | .
C[C@H](CO)N1C[C@H](C)[C@@H](CN(C)Cc2ccccc2)Oc2ncc(C3=CCCC3)cc2C1=O | / | / | / | .
C[C@@H]1CCCCO[C@H](CN(C)C(=O)Nc2ccc3c(c2)OCO3)[C@H](C)CN([C@H](C)CO)C(=O)c2cc(NS(=O)(=O)c3ccccc3)ccc2O1 | / | / | / | .
O=C(N[C@H]1CC[C@@H](CCn2cc(-c3ccccc3)nn2)O[C@H]1CO)c1ccccc1F | / | / | / | .
O=C(N/N=C/c1sc(=O)n(-c2ccccc2)c1Cl)c1ccncc1 | . | 35.9 | . | /
COc1ccc(-c2ccc3c(c2)O[C@H](CN(C)C)[C@@H](C)CN([C@H](C)CO)S3(=O)=O)cc1 | / | / | / | .
COC(=O)C1=CN(Cc2ccccc2)C=C(C(=O)OC)C1c1cc(F)ccc1F | . | . | 121.7 | .
C[C@H]1CCCCO[C@H](CN(C)S(C)(=O)=O)[C@@H](C)CN([C@@H](C)CO)C(=O)c2cc(NC(=O)c3ccccc3)ccc2O1 | / | / | / | .
CCOC(=O)/C(C#N)=C1/C=CN(c2ccccc2)C=N1 | . | 38.3 | . | .
COc1ccc(S(=O)(=O)N[C@H]2CC[C@@H](CCNC(=O)Cc3ccccn3)O[C@@H]2CO)cc1 | / | / | / | .
COCC(=O)Nc1ccc2c(c1)OC[C@@H](C)N(Cc1cc(F)ccc1F)C[C@@H](C)[C@@H](OC)CN(C)C2=O | / | / | / | .
CCC1(C)NC(C(=O)O)Cc2c1[nH]c1ccccc21 (configuration not stated) | . | . | . | .
Cc1cc(=O)oc2cc(OC(=O)C3CCN(C(=O)c4ccc(F)cc4)CC3)ccc12 | . | . | 148.3 | .
O=C(NCC1CCCCC1)[C@H]1[C@H](CO)[C@H]2Cn3c(ccc(-c4cncnc4)c3=O)[C@@H]1N2 | / | / | / | .
CN(C)/C=C/c1onc(-c2c(Cl)cccc2Cl)c1C#N | . | 31 | . | /
Cc1cccn2c(=O)c(C=Nc3ccccc3)c(NCc3ccco3)nc12 | . | . | 38.7 | .
CO[C@@H]1CN(C)C(=O)c2ccc(NC(=O)c3cnccn3)cc2OC[C@H](C)N(C)C[C@@H]1C | / | / | / | .
COc1ccc(NC(=O)N[C@@H]2CC[C@H](CCNC(=O)Nc3cc(F)ccc3F)O[C@H]2CO)cc1 | / | / | / | .
COc1ccc([Si](C)(C)[C@@H]2[C@@H](CC(=O)N3Cc4ccccc4C[C@H]3CO)O[C@]3(C(=O)N(Cc4ccc(I)cc4)c4ccccc43)[C@H]2C)cc1 | / | / | / | .
CC(=O)N=c1c(C#N)cc2c(=O)n3ccccc3nc2n1CCCOC(C)C | . | . | + | .
Cc1noc(C)c1NC(=O)N(C)C[C@H]1Oc2ncc(C#CC(C)C)cc2C(=O)N([C@H](C)CO)C[C@H]1C | / | / | / | .
COC(=O)c1c(C#N)c(N)nc2c1CCCC2 | . | . | 125 | .
SMILES | Vc quorum ag | GDH-TPI counter | FBA Mtb inh | BioA inh
C[C@@H]1CN([C@@H](C)CO)S(=O)(=O)c2ccc(C#CC3CC3)cc2O[C@H]1CN(C)CC1CCOCC1 | / | / | / | .
COc1ccc(-c2c(C)c3ccc(O)cc3oc2=O)cc1 | . | . | + | .
O=c1/c(=C\c2ccc(F)cc2)sc2n1CCCN=2 | . | 33 | . | /
COc1ccc2c(Cl)c(C(=O)N/N=C/c3ccc4c(c3)OCO4)sc2c1 | . | 47 | . | .
Cc1ccc(S(=O)(=O)CC(CN2CCOCC2)N2CCOCC2)cc1 (configuration not stated) | . | . | . | /
Cc1ccc(S(=O)(=O)NC(=O)c2ccc(-c3ccc(C)c4ccccc34)o2)cc1 | . | . | 130.5 | .
COc1ccc2oc(C(=O)OCC(=O)Nc3ccc(OC)c(S(N)(=O)=O)c3)c(C)c2c1 | . | . | . | .
COc1cc(/C=N/N=C2/NC(=O)C(CC(=O)O)S2)ccc1OCc1ccc(Cl)cc1 (configuration not stated) | . | 51 | . | /
O=C(NC1CCCC1)[C@@H]1[C@@H](CO)[C@@H]2Cn3c(ccc(-c4cccnc4)c3=O)[C@H]1N2CC1CC1 | / | / | / | .
Cc1ccc2c(c1)c1c(c(=O)n(-c3ccccc3C)c(=O)n1CC(=O)NCC1CCCO1)n2C (configuration not stated) | . | . | + | .
COc1ccc2cc(C(=O)C3CCCN(C(=O)c4cccnc4)C3)ccc2c1 (configuration not stated) | . | . | 162.9 | .
COc1ccccc1-c1cn(CC[C@H]2CC[C@@H](NC(=O)C3CCC3)[C@@H](CO)O2)nn1 | / | / | / | .
CCn1c2ccccc2c2cc(/C=N/NC(=O)c3ccc(O)cc3)ccc21 | . | 36 | . | /
COc1cc(=O)n(C)c2ccccc12 | 20.7 | . | . | .
Cc1cc(C)c2c(N)c(C(=O)Nc3ccccc3F)sc2n1 | . | . | . | .
CC(C)C(=O)Nc1ccc2nn(-c3ccc(F)cc3)nc2c1 | . | . | 91.5 | .
COCCNC(=O)C[C@H]1C[C@@H]2c3cc(NC(=O)Nc4ccccc4)ccc3O[C@@H]2[C@@H](CO)O1 | / | / | / | .
NS(=O)(=O)c1ccc(NNC(=O)c2ccc(Br)o2)c([N+](=O)[O-])c1 | . | 45 | . | .
Cc1c(Cl)cccc1NC(=O)COC(=O)C12CC3CC(CC(O)(C3)C1)C2 | . | . | . | .
COc1cccc(S(=O)(=O)Nc2ccc3c(c2)C(=O)N(C)[C@H]2CC[C@@H](CC(=O)O)O[C@H]2CO3)c1 | / | / | / | .
CC(=O)N1CCN(CCN=Cc2c(O)n(-c3ccc(C)cc3)c(=S)[nH]c2=O)CC1 | . | 37.0 | . | .
